The values below come from ChEMBL document CHEMBL2218924, “A broad activity screen in support of a chemogenomic map for kinase signalling research and drug discovery” (Biochem J, 2013).

Test [1] concerns the target Ribosomal protein S6 kinase alpha-1 (Homo sapiens) (UniProt Q15418). As to conditions: at 1 µM.
Test [2] has the same target. Conditions: at 10 µM.
For test [3], the target named is Ribosomal protein S6 kinase alpha-3 (Homo sapiens) (UniProt P51812). Conditions: at 1 µM.
Test [4] shares this target. As to conditions: at 10 µM.
Test [5] deals with Ribosomal protein S6 kinase alpha-2 (Homo sapiens) (UniProt Q15349). As to conditions: at 1 µM.
Chain of Ribosomal protein S6 kinase alpha-2 (Homo sapiens) (Q15349 whole entry): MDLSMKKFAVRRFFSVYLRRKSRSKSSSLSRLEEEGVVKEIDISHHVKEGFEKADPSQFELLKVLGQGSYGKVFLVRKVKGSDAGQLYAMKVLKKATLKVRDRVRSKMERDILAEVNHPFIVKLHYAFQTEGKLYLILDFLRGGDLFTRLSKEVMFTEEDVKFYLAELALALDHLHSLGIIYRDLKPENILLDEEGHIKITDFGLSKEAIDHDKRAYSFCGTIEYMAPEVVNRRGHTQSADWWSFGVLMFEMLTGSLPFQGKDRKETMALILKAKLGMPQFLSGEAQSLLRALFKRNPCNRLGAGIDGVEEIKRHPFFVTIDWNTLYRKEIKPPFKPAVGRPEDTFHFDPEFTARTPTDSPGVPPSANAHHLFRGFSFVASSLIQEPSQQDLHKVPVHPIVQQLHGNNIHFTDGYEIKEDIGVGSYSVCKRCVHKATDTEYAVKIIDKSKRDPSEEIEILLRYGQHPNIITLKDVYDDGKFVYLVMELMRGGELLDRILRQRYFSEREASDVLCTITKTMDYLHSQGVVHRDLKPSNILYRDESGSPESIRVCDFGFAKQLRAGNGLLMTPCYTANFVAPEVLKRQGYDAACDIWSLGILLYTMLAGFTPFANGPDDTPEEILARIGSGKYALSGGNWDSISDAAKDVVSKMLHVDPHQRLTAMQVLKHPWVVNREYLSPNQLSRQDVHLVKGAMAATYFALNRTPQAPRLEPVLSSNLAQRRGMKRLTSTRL
Test [6] has the same target. Conditions: at 10 µM.
Test [7] has as its target Ribosomal protein S6 kinase alpha-6 (Homo sapiens) (UniProt Q9UK32). As to conditions: at 1 µM.
For test [8] the target is unchanged. As to conditions: at 10 µM.
The target of test [9] is Mitogen-activated protein kinase 14 (Homo sapiens) (UniProt Q16539). As to conditions: at 1 µM.
Chain of Mitogen-activated protein kinase 14 (Homo sapiens) (Q16539 whole entry): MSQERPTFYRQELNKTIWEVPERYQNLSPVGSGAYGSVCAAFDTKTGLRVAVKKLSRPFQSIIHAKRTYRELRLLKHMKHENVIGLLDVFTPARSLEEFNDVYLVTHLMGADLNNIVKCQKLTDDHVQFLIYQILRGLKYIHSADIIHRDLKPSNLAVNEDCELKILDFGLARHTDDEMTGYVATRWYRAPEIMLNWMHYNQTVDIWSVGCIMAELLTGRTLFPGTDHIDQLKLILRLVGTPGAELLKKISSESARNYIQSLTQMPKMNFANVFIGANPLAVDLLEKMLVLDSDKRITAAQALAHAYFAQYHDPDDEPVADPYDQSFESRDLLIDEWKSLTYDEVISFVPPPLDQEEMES
The target is the same in test [10]. Conditions: at 10 µM.

Chain of Ribosomal protein S6 kinase alpha-1 (Homo sapiens) (Q15418 whole entry): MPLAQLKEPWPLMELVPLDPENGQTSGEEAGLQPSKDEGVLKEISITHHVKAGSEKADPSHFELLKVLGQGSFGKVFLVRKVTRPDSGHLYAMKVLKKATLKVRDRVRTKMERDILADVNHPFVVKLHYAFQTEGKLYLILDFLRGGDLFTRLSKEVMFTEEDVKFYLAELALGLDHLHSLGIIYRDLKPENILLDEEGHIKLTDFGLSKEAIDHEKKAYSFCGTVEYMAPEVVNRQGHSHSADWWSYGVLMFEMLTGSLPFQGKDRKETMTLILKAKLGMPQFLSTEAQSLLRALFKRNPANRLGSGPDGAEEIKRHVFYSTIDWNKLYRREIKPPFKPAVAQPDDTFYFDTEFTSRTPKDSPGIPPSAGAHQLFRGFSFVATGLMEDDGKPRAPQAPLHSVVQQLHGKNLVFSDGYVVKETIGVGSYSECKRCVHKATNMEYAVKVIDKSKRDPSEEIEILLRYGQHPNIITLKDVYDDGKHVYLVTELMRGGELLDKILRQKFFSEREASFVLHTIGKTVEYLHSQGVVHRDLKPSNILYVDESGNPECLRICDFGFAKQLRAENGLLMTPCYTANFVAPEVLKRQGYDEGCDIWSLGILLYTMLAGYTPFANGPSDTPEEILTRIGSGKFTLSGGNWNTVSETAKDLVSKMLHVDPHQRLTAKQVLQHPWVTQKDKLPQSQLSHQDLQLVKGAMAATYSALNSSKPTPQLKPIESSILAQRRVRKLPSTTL
Chain of Ribosomal protein S6 kinase alpha-3 (Homo sapiens) (P51812 whole entry): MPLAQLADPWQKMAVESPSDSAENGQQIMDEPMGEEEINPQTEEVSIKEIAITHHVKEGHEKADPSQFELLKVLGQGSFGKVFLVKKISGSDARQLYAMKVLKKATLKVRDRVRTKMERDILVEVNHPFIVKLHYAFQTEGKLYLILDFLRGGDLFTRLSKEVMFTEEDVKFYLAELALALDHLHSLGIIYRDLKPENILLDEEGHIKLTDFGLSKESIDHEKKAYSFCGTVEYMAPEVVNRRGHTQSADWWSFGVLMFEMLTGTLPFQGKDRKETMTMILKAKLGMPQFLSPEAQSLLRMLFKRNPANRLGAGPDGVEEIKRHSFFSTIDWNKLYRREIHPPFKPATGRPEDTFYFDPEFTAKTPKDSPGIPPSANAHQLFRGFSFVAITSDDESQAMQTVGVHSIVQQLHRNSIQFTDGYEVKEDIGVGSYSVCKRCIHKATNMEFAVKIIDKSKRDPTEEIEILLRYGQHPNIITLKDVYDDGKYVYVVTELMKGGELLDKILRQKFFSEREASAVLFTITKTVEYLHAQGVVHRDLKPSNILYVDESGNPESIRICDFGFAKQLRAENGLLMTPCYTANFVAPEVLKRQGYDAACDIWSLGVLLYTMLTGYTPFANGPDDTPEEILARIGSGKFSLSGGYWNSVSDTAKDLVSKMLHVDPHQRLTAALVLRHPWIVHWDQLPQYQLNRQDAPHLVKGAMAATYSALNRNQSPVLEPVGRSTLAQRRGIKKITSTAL
Chain of Ribosomal protein S6 kinase alpha-6 (Homo sapiens) (Q9UK32 whole entry): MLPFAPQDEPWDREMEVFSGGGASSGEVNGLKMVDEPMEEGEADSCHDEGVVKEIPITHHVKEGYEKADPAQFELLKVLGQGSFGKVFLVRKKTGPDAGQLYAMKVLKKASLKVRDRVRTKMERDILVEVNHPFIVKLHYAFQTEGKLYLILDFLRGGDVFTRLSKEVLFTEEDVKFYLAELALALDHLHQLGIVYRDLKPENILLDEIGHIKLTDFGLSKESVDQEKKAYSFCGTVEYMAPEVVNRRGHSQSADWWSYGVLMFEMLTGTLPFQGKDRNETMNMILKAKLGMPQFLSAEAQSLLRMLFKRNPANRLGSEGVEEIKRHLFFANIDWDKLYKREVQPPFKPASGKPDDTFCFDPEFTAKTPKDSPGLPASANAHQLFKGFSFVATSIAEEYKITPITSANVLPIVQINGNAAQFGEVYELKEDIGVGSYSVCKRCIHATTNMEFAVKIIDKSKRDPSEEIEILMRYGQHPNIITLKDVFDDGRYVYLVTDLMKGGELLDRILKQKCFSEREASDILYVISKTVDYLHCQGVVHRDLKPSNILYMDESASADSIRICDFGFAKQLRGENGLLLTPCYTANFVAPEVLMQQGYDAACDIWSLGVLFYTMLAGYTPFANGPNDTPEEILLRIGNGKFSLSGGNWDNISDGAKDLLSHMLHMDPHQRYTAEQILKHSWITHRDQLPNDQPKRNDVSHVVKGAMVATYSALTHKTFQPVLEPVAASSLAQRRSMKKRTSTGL

Consider `CN(C)c1ccc(/C=C2\C(=O)Nc3ccccc32)cc1`, for which the residual activity stood at 66% in [1]; 34% in test [2]; 47% in test [3]; 16% in test [4]; 74% in test [5]; 25% in test [6]. The residual activity in [7] is 91%; in test [8], 40%; in test [9], 102%; in test [10] it was 106%.
With `O=c1c2ccccc2[nH]c(=S)n1CCN1CCC(=C(c2ccc(F)cc2)c2ccc(F)cc2)CC1`, the residual activity in [1] is 113%; in [2] it was 61%; in [3] it was 79%; in [4], 50%; in [5], 119%; in [6] it was 100%. The residual activity is 114% in test [7], 91% in test [8], 97% in test [9] and 104% in test [10].
For `Oc1ccc(Nc2nc(-c3ccc(Cl)cc3)cs2)cc1`, the residual activity came to 113% in test [1]; 103% in test [2]; 75% in [3]; 86% in test [4]; 91% in test [5]; 80% in test [6]. For the same molecule, the residual activity was determined as 93% in test [7], 113% in test [8], 89% in test [9] and 35% in [10].
For `CC(C)n1cnc2c(NCc3ccccc3)nc(NCCCO)nc21`, the residual activity came to 102% in test [1]; 82% in test [2]; 101% in test [3]; 87% in test [4]; 101% in test [5]; 72% in [6]. Besides, the residual activity is 81% in test [7], 91% in test [8], 87% in test [9] and 82% in test [10].
For the molecule `CO[C@H]1C[C@@H]2CC[C@@H](C)[C@@](O)(O2)C(=O)C(=O)N2CCCC[C@H]2C(=O)O[C@H]([C@H](C)C[C@@H]2CC[C@@H](O)[C@H](OC)C2)CC(=O)[C@H](C)/C=C(\C)[C@@H](O)[C@@H](OC)C(=O)[C@H](C)C[C@H](C)/C=C/C=C/C=C/1C`, the residual activity came out at 110% in test [1]; 112% in test [2]; 44% in [3]; 55% in test [4]; 102% in test [5]; 90% in test [6]. Besides, the residual activity amounted to 105% in test [7], 112% in test [8], 72% in test [9] and 83% in test [10].
In the case of `O=C1NC(=O)/C(=C/c2ccc3c(c2)OC(F)(F)O3)S1`, the residual activity stood at 125% in test [1]; 65% in test [2]; 56% in [3]; 35% in test [4]; 117% in test [5]; 99% in test [6]. For the same molecule, the residual activity in [7] was 125%; in [8], 103%; in test [9], 99%; in test [10], 109%.
On to `CC(=O)O/N=C1\C(=C2\C(=O)Nc3cc(Br)ccc32)Nc2ccccc21`, for which the residual activity in test [1] was 105%; in [2] it was 59%; in [3] it was 40%; in test [4] it was 28%; in [5] it was 71%; in test [6], 34%. In addition, the residual activity in test [7] amounted to 74%; in [8], 89%; in test [9], 88%; in [10], 85%.
Turning to `COc1cc2ncnc(Nc3ccc(Oc4ccccc4)cc3)c2cc1OC`, the residual activity amounted to 122% in test [1]; 78% in test [2]; 104% in [3]; 126% in test [4]; 100% in test [5]; 73% in test [6]. Moreover, the residual activity in [7] stood at 102%; in test [8], 130%; in test [9] it was 75%; in test [10], 80%.
Turning to `N#C/C(=C(\N)Sc1ccc(N)cc1)c1ccccc1C(F)(F)F`, the residual activity came out at 40% in test [1]; 42% in test [2]; 28% in test [3]; 15% in test [4]; 53% in [5]; 48% in test [6]. For the same molecule, the residual activity was 103% in test [7], 104% in [8], 87% in test [9] and 82% in test [10].
`CO[C@H]1[C@@H](OC)C[C@H](C)[C@@H](OC)C2=CC(=O)C=C(NC(=O)/C(C)=C/C=C/[C@H](OC)[C@@H](OC(N)=O)/C(C)=C/[C@@H]1C)C2=O`: the residual activity in [1] was determined as 115%; in [2], 84%; in [3], 50%; in test [4], 36%; in test [5], 93%; in [6], 104%. Also, the residual activity in [7] was 113%; in test [8], 91%.
`Nc1cccc(-c2cc3c(Oc4cccc(O)c4)ncnc3[nH]2)c1`: the residual activity in test [1] is 97%; in test [2], 68%; in test [3], 68%; in test [4], 32%; in [5] it was 76%; in test [6], 27%. In addition, the residual activity amounted to 56% in test [7], 41% in test [8], 54% in [9] and 11% in test [10].
As to `N#Cc1cnc2cnc(NCc3cccnc3)cc2c1Nc1ccc(F)c(Cl)c1`, the residual activity in test [1] was 2%; in test [2] it was 1%; in test [3] it was 0%; in [4], -1%; in [5], 0%; in [6], 0%. In addition, the residual activity amounted to 97% in test [7], 93% in test [8], 87% in test [9] and 89% in test [10].
As to `Oc1ccc(-c2nc(-c3ccc(F)cc3)c(-c3ccncc3)[nH]2)cc1`, the residual activity in test [1] worked out at 117%; in [2] it was 83%; in test [3] it was 55%; in test [4], 45%; in test [5], 105%; in [6], 68%. For the same molecule, the residual activity came out at 88% in [7] and 92% in test [8].
For `O=C(O)c1ccc2c3c1cccc3c(=O)n1c3ccccc3nc21`, the residual activity in [1] was found to be 103%; in test [2] it was 79%; in test [3], 51%; in test [4], 37%; in [5] it was 90%; in [6], 55%. Further, the residual activity in test [7] stood at 81%; in test [8], 73%; in [9] it was 95%; in test [10], 94%.
On to `Cc1ccc(S(=O)(=O)/C=C/C#N)cc1`, for which the residual activity in [1] was 94%; in test [2] it was 121%; in test [3] it was 116%; in test [4] it was 120%; in test [5], 102%; in [6], 109%. The residual activity in test [7] came out at 74%; in test [8] it was 112%; in test [9], 94%; in test [10], 97%.
Consider `CC[n+]1c(/C=C/N(C)c2ccccc2)n(-c2ccccc2)c2ccc(-c3nc4ccccc4s3)cc21`, for which the residual activity amounted to 114% in [1]; 84% in test [2]; 94% in test [3]; 64% in test [4]; 117% in test [5]; 97% in test [6]. Besides, the residual activity came to 102% in [7], 87% in test [8], 111% in test [9] and 73% in [10].
`O=C1NC(=O)c2cc(Nc3ccc(F)cc3)c(Nc3ccc(F)cc3)cc21`: the residual activity in [1] is 87%; in [2], 91%; in test [3] it was 123%; in [4], 77%; in [5] it was 103%; in [6] it was 78%. For the same molecule, the residual activity in test [7] was determined as 101%; in [8] it was 100%; in test [9], 57%; in test [10], 23%.
